HPGD block: inhibitors of human 15-hydroxyprostaglandin dehydrogenase (HPGD) | P15428 | Potency, µM, usual class: inhibitors | hit rate 4.3% among 150,000 | purified HPGD, NADH fluorescence kinetic, PGE2 substrate
Target sequence (P15428 whole entry, looked up): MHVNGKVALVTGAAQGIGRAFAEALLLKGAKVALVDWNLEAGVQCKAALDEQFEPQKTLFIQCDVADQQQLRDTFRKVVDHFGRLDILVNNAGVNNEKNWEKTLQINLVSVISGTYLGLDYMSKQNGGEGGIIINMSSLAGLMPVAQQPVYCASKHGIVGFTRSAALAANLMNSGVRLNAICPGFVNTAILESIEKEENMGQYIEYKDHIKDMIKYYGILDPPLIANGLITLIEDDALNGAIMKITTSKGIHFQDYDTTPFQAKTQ
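NADH formation kinetics: reaction with 30 uM PGE2 and 1 mM NAD+ (final), 20 nM enzyme, Tris-HCl pH 8 with Tween 20, after 15 min compound preincubation at room temperature. Fluorescence change, last versus first of five reads.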
Luc counter: counter-screen: inhibitors of Kinase-Glo firefly luciferase | Potency, µM (highest dose often 38.3 µM), usual class: inhibitors | hit rate 0.28% among 200,000 | Kinase-Glo luciferase, ATP luminescence, 8 min; active means well fitted inhibition curve with a large enough effect; inconclusive means small, poorly fitted or top-dose-only effect; further: nearly all actives have a fitted effect of over 60% in size
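Compounds were added to a substrate mix at pH 7.2 (50 mM imidazole, 10 uM ATP, within the enzyme's linear range), followed by Kinase-Glo detection reagent; luminescence was measured after 8 minutes at ambient temperature.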
Lamin A splicing: modulators of lamin A splicing | hit rate 0.01% among 200,000 | AID 1487 | HeLa LMNA splicing GFP/RFP minigene ratio, 48 h | Potency, µM (highest dose often 46.1 µM), actives largely listed as inhibitors; active means well fitted inhibition curve with a large enough effect in the signal ratio, with a control signal flat, not every such curve was filed as active; inconclusive means small, poorly fitted or top-dose-only effect, or effect the other way, or a change in a side signal; the % refers to the signal ratio
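S3 HeLa cells stably expressing lamin A-EGFP splicing minigene plus DsRed2, 600 cells/well, 48 h compound exposure at 37C. Laser-scanning cytometry; analysed as GFP (500-530 nm)/RFP (575-640 nm) total intensity ratio; 0.5% DMSO vehicle.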
ALDH1A1 inh: inhibitors of human aldehyde dehydrogenase 1A1 | P00352 | Purified ALDH1A1, NADH fluorescence, propionaldehyde substrate | Potency, µM (series often up to 75.3 µM), actives largely listed as inhibitors | hit rate 7.3% among 220,000 | AID 1030
Target sequence (P00352 whole entry, looked up): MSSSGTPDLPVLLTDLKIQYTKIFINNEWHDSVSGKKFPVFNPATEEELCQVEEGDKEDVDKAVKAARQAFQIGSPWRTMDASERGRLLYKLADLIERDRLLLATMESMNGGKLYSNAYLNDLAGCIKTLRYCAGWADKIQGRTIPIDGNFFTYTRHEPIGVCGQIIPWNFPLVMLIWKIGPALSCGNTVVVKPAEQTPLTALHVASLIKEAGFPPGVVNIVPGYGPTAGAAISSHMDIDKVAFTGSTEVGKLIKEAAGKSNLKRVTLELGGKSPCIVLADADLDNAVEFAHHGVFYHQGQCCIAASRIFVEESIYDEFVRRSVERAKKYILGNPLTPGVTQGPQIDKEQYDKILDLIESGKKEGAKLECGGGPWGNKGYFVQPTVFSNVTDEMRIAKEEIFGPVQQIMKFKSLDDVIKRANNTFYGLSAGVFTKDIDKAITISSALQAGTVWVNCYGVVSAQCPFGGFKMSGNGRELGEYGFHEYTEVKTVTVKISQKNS
IMPase cell inh: cell-permeable inhibitors of inositol monophosphatase (IMPase). P97697. CHO-M1 cells, IP1 accumulation, HTRF TR-FRET ratio. inhibition (IP1 accumulation), % at 46.1 µM. 120,000 tested, under 10 active. AID 901; active means well fitted curve in the direction sought with a large enough effect in the signal ratio, not every such curve was filed as active; inconclusive means small, poorly fitted or top-dose-only effect, or a change in a side signal; inactive means no such curve, though single readings can be large or run the other way; the % refers to the signal ratio;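 further: cells stimulated with carbachol in lithium chloride buffer; higher means more IMPase inhibition seen as more IP1 and lower FRET ratio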
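CHO-M1 cells (CHO stably expressing M1 receptor), compound up to 46 uM final, stimulated with carbachol (50 uM as added) in buffer with 50mM LiCl, pH 7.4, 30 min at 37C. Cytosolic IP1 read by TR-FRET; AC50 from Hill fits.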
PNC inhibitor: blocks assembly of the perinucleolar compartment | PC3M PTB-GFP, PNC prevalence imaging, 16 h; hits give low values | activity change (PNC), negative = inhibition, % at 10 µM | hit rate 3.1% among 140,000;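 active means readout at or below -70, meaning at least 70% loss of cells showing the perinucleolar compartment, a nuclear body marking cancer cells; inconclusive means readout between -30 and a set limit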
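Read-out is percentage of cells bearing a perinucleolar compartment, from automated 20x imaging of fixed, Hoechst-stained PC3M PTB-GFP cells. Cells were seeded 4 h, then exposed 16 h to compound (23 nl of library stock) in duplicate plates.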
Numbers stand for hits; . = inactive; ? = inconclusive; / = no result given; [ ] = dose if it differs, or a comment. Only some compounds are listed: those with a hit (about 10% of all), similar ones and a draw of the others. Unless noted, the call rests on the fitted dose curve; in most records, active means well fitted inhibition curve with a large enough effect (not every such curve was filed as active); inconclusive means small, poorly fitted or top-dose-only effect, or another doubt; inactive means no such curve, though single readings can be large or run the other way.

SMILES | HPGD block | Luc counter | Lamin A splicing | ALDH1A1 inh | IMPase cell inh | PNC inhibitor
CCOC(=O)N1CCN(C(=O)CSc2ccc3nnc(-c4ccncc4)n3n2)CC1 | / | . | / | . | / | /
O=C(O/N=C/c1ccc2c(c1)OCO2)c1ccccc1Cl | ? | 11µM | . | ? | . | .
Cc1nn(C)c(N)c1-c1ccccc1 | / | . | / | . | / | /
CCC1CCCCN1C(=O)C1CC(c2cc(Cl)c(OC)cc2OC)=NO1 (stereo not given) | 14µM | . | . | ? | . | .
COc1ccc(C(=O)NC(=O)Nc2cc(C)ccn2)cc1 | / | / | . | 13µM | . | ?
Cc1nn(CCc2nc(-c3ccco3)cs2)c2[nH]c(=O)cc(C(F)(F)F)c12 | ? | . | . | 2.5µM | . | ?
COc1ccc(O[C@H]2C=C[C@@H](c3ccccc3)O[C@H]2COC(=O)CC/C(C)=N\OC[C@@H](C)[C@H](OCc2ccccc2)C(C)C)cc1 | / | / | / | .[13.5 µM] | / | /
CCNC(=S)NNC(=O)c1cc(-c2cccc(C)c2)nc2ccccc12 | . | 12.6µM | ? | ? | . | .
Cc1ccc([N+](=O)[O-])cc1N/C=C/C(=O)c1ccco1 | . | . | ? | 22.4µM | . | .
O=C1c2cccc3c([N+](=O)[O-])c(O)cc(c23)C(=O)N1Nc1ccccc1 | / | . | ? | ? | / | /
Cc1ccc(NC(=O)Cn2c(=O)n(Cc3ccccc3)c(=O)c3c(C)c(C(=O)N(C)C)sc32)c(C)c1 | / | / | . | / | / | /
Cc1ccc(C(=O)N2CCN(Cc3ccc4c(c3)OCO4)CC2)cc1[N+](=O)[O-] | / | . | / | 13µM | / | /
Cc1c(C(=O)OCCOc2ccccc2)[nH]c2c1C(=O)CC(c1ccccc1Cl)C2 (stereo not given) | / | / | / | / | . | /
CCOC(=O)c1c(NC(=O)COC)sc2c1CCCC2 | . | . | . | ? | . | -84
COc1ccc(CNC(=S)N/N=C/c2ccc(O)c(OC)c2)cc1 | . | . | . | . | / | .
CSc1ccc(CNc2ccccc2)cc1 | . | . | . | . | . | .
O=C(N/N=C/c1cn(-c2ccccc2)nc1-c1cccnc1)c1cccnc1 | / | . | ? | . | / | /
O=C(N/N=C/c1cn(-c2ccccc2)nc1-c1cc2ccccc2o1)c1cccnc1 | ? | . | ? | ? | / | -106.3
CCCCNC(=S)N(C)N=C1CCC(c2ccccc2)CC1 (stereo not given) | / | . | ? | 0.63µM | / | /
CC(=O)c1cccc(NC(=O)C2CCCCC2)c1 | . | . | . | 8.91µM | . | .
Clc1cccc(-c2cc3nc4c(c(N5CCOCC5)n3n2)CCCC4)c1 | ? | . | ? | ? | . | .
COc1ccc(CCN2C(=S)N(C)C(=O)C2CC(=O)Nc2ccc(F)cc2)cc1 (stereo not given) | / | / | ? | 1.26µM | / | /
O=C(CN1C(=O)CC(c2ccco2)Sc2ccccc21)NCC1CCCO1 (stereo not given) | . | . | . | 10µM | . | .
Cc1ccc(COc2ccsc2-c2n[nH]c(=S)n2C)cc1 | ? | . | . | 20µM | . | .
Nc1nnc(C(c2ccccc2)c2ccccc2)s1 | . | . | . | ? | . | .
SMILES | HPGD block | Luc counter | Lamin A splicing | ALDH1A1 inh | IMPase cell inh | PNC inhibitor
Cc1cc(C)cc(OC2CCCCC2NS(=O)(=O)c2ccccc2)c1 (stereo not given) | . | . | . | 13µM | / | ?
CCOC(=O)c1cnc(SCc2nc(N)nc(Nc3ccc(C)cc3)n2)nc1N | . | . | . | . | . | -81.2
O=c1cc(-c2ccccc2)oc2cc(O)c(O)cc12 | 17.8µM | . | / | . | / | /
CC1=CN2C(=N)/C(=C/c3ccco3)C(=O)N=C2S1 | . | . | ? | 13µM | / | .
COc1ccc(Nc2oc(COc3ccc(Cl)cc3)nc2C#N)cc1 | 28µM | . | . | . | . | .
CCOC(=O)c1ccc(NC(=O)CC2NCCNC2=O)cc1 (stereo not given) | . | . | . | . | . | .
Cc1ccc(C(=O)Nc2ccc(Cl)c(-c3nc4ncccc4o3)c2)c(C)c1 | / | / | / | / | . | /
COc1ccc(Cl)cc1NC(=O)C1CCN(S(=O)(=O)c2ccc3c(c2)CC(C)N3C(C)=O)CC1 (stereo not given) | / | / | . | / | / | /
CC(C)c1ccc(OCC(=O)Nc2c(C(=O)c3ccc(F)cc3)oc3ccccc23)cc1 | / | / | / | / | . | /
CC(C)=NNc1nc(-c2ccc(N3C(=O)CCC3=O)cc2)cs1 | / | / | / | 11.2µM | / | /
CCn1c(SCC(=O)N/N=C(\C)c2ccncc2)nnc1-c1ccccc1 | / | . | / | . | / | /
COc1ccc(OCCSc2nc(N)cc(N)n2)cc1 | 25µM | . | . | ? | . | .
CC(C)=CC1C(CO)C1(C)C (stereo not given) | . | . | . | . | / | /
COc1ccc(NC(=O)N2CC[C@@]3(CCCN(C(C)=O)C3)C2)cc1 | . | . | / | ? | / | /
Cn1cccc1C(=O)N1CCC2(CC1)CCN(C(c1ccccc1)c1ccccc1)CC2 | . | . | / | . | / | /
COc1ccc(-c2cc(C(=O)OC(C)C(=O)c3ccccc3)c3cccc(Cl)c3n2)cc1 (stereo not given) | / | / | / | / | . | /
CCCCNC(=S)Nc1ccc2nc3n(c(=O)c2c1)CCCCC3 | 14.1µM | . | ? | . | / | .
O=C1C2C3C=CC(C2C(=O)N1CCCO)C1C2C(=O)N(CCCO)C(=O)C2C31 (stereo not given) | . | . | . | 4.5µM | . | .
CCOC(=O)C1CCN(C(=O)Nc2ccc(NC(=O)C3CCN(C(=O)OCC)CC3)cc2)CC1 | . | . | . | . | . | .
CC1CCCN(c2ccc(C(=O)NCC3CCCO3)cn2)C1 (stereo not given) | 11µM | . | . | . | .[1.84 µM] | .
O=C(NCc1ccccn1)C1C2C=CC(C2)C1C(=O)Nc1ccc(F)cc1 (stereo not given) | 16µM | . | . | . | . | .
CC(=O)C1=C(O)C(=O)N(Cc2ccco2)C1c1ccccc1 (stereo not given) | . | . | . | . | . | .
CC1=Nn2c(nnc2-c2ccccc2Cl)SC1 | 25µM | . | . | . | . | .
CCc1ccc(C(=O)Cn2ncc(Cl)c(Cl)c2=O)cc1 | . | . | ? | 14.1µM | . | .
O=C(O)CC(CC(=O)O)C(=O)O | . | .[7.66 µM] | / | .[13.5 µM] | / | /
SMILES | HPGD block | Luc counter | Lamin A splicing | ALDH1A1 inh | IMPase cell inh | PNC inhibitor
C[C@@]12C=Cc3occc3C1CC[C@@]13C[C@@H](CCC12)[C@@](O)(CO)C3 (stereo not given in full) | . | . | / | 1.4µM | / | /
COc1ccc(C(c2nnnn2Cc2ccccc2)N2CCN(C(=O)c3ccco3)CC2)cc1 (stereo not given) | . | . | . | 28.2µM | . | .
COc1ccc(CCN2C(=O)CN(C3CCCCCC3)C(=O)C2c2ccc(C)cc2)cc1OC (stereo not given) | / | / | . | / | / | /
Cc1cc2nnn(-c3nnc(-c4ccccc4)c4ccccc34)c2cc1C | . | . | . | . | . | -109.4
O=C(NCCc1ccc(F)cc1)C(=O)NCC(c1ccc2c(c1)OCO2)N1CCOCC1 (stereo not given) | / | / | . | / | / | /
COC(=O)C1=C(C)C(c2cccs2)NC(=O)N1C (stereo not given) | . | . | . | . | . | -100
N#Cc1ccc(CN2CCC3(CC2)CCN(S(=O)(=O)c2ccccc2)CC3)cc1 | . | . | / | ? | / | /
CC(C)C[C@@H](CC(=O)N[C@@H](CCC(=O)O)CC(=O)O)NC(=O)[C@@H]1CNCC[C@H]1NC(=O)C[C@@H](NC(=O)C[C@H](Cc1ccccc1)NC(=O)[C@@H]1CCCC[C@H]1N)C(C)C | . | . | / | . | / | /
COC(=O)C1=C(C(=O)OC)[C@@H]2N(Cc3ccccc3)c3ccccc3[C@@]23C[C@@H](C(=O)OC)N(S(=O)(=O)c2ccc(Br)cc2)C3=N1 | . | .[7.66 µM] | ? | .[13.5 µM] | / | /
